Compounds without any hit were thinned out: in the full panel of roughly 83,000, 20% have a hit.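 In brief: 96-well plates, 48 h treatment, single concentration, percent growth endpoint.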 Values without a mark were called inactive. Activity calls are given as the source filed them. The calls were made as follows: active = growth percent below 10; inactive = the rest.
What was measured:
Assay in all cases: NCI-60 one-dose screen, 48 h (100 = growth as untreated, 0 = no growth, -100 = all killed)
RPMI-8226 leukemia = settings: 10 µM
OVCAR-8 ovarian = settings: 10 µM
OVCAR-5 ovarian = settings: 10 µM
OVCAR-4 ovarian = settings: 10 µM
SK-OV-3 ovarian = settings: 10 µM
IGROV1 ovarian = settings: 10 µM
OVCAR-3 ovarian = settings: 10 µM
HS 578T breast = settings: 10 µM
NCI/ADR-RES ovarian = settings: 10 µM
BT-549 breast = settings: 10 µM
MDA-MB-435 melanoma = settings: 10 µM
SW-620 colon = settings: 10 µM
MCF7 breast = settings: 10 µM unless noted
HCT-116 colon = settings: 10 µM
HCC-2998 colon = settings: 10 µM
KM12 colon = settings: 10 µM
T-47D breast = settings: 10 µM

In the case of `Cc1ccc(C)n1-c1ccsc1C(=O)NNC(=O)C(Cl)Cl`, the growth (RPMI-8226 leukemia) is reported as 107%, the growth (OVCAR-8 ovarian) is reported as 106% and the growth (OVCAR-5 ovarian) is reported as 112%. For the same compound, the growth (OVCAR-4 ovarian) was 96.9%, the growth (SK-OV-3 ovarian) was 95.7% and the growth (IGROV1 ovarian) was 108%. The growth (OVCAR-3 ovarian) was 107%, the growth (HS 578T breast) was 100% and the growth (NCI/ADR-RES ovarian) was 102%. The growth (BT-549 breast) was 112%, the growth (MDA-MB-435 melanoma) was 98.4% and the growth (SW-620 colon) was 102%. For the same compound, the growth (MCF7 breast) was 96.9%, the growth (HCT-116 colon) was 105% and the growth (HCC-2998 colon) was 105%. The growth (KM12 colon) was 101%.

For `CC1(O)OC(COc2ccc(Cl)cc2)COC1O` (centres undefined), the growth (RPMI-8226 leukemia) was 109%, the growth (OVCAR-8 ovarian) was 100% and the growth (OVCAR-5 ovarian) was 111%. For the same compound, the growth (OVCAR-4 ovarian) was 99.1%, the growth (SK-OV-3 ovarian) was 116% and the growth (IGROV1 ovarian) was 113%. The growth (HS 578T breast) was 95.5%, the growth (NCI/ADR-RES ovarian) was 103% and the growth (BT-549 breast) was 112%. The growth (MDA-MB-435 melanoma) was 106%, the growth (SW-620 colon) was 101% and the growth (MCF7 breast) was 90.4%. The growth (HCT-116 colon) was 103%, the growth (HCC-2998 colon) was 109% and the growth (KM12 colon) was 108%.

With `COC(=O)c1cc(-c2ccc(Cl)c(Cl)c2)[nH]c(=O)c1C#N` the growth (RPMI-8226 leukemia) was 112%, the growth (OVCAR-8 ovarian) was 101% and the growth (OVCAR-5 ovarian) was 99.2%. For the same compound, the growth (OVCAR-4 ovarian) was 103%, the growth (SK-OV-3 ovarian) was 103% and the growth (OVCAR-3 ovarian) was 116%. For the same compound, the growth (HS 578T breast) was 74.9%, the growth (NCI/ADR-RES ovarian) was 105% and the growth (BT-549 breast) was 104%. For the same compound, the growth (MDA-MB-435 melanoma) was 104%, the growth (SW-620 colon) was 99.1% and the growth (MCF7 breast) was 89.1%. The growth (HCT-116 colon) was 97.2%, the growth (HCC-2998 colon) was 117% and the growth (KM12 colon) was 109%.

With `Cc1cc2nc(CC(=O)c3ccccc3)c(=O)[nH]c2cc1C` the growth (RPMI-8226 leukemia) was 103%, the growth (OVCAR-8 ovarian) was 94.7% and the growth (OVCAR-5 ovarian) was 116%. The growth (OVCAR-4 ovarian) was 102%, the growth (SK-OV-3 ovarian) was 102% and the growth (IGROV1 ovarian) was 91.9%. It also gave a growth (OVCAR-3 ovarian) of 109%, a growth (HS 578T breast) of 73.8% and a growth (NCI/ADR-RES ovarian) of 94.6%. It also gave a growth (BT-549 breast) of 89.6%, a growth (MDA-MB-435 melanoma) of 106% and a growth (SW-620 colon) of 94.3%. For the same compound, the growth (MCF7 breast) was 78.1%, the growth (HCT-116 colon) was 80.3% and the growth (HCC-2998 colon) was 110%. For the same compound, the growth (KM12 colon) was 100%.

`CCOc1ccccc1/C=N/Nc1nc2ccccc2o1` gave a growth (RPMI-8226 leukemia) of 105%, a growth (OVCAR-8 ovarian) of 108% and a growth (OVCAR-5 ovarian) of 97.3%. It also gave a growth (OVCAR-4 ovarian) of 41.9%, a growth (IGROV1 ovarian) of 116% and a growth (OVCAR-3 ovarian) of 122%. The growth (HS 578T breast) was 101%, the growth (NCI/ADR-RES ovarian) was 97.6% and the growth (T-47D breast) was 23.4%. It also gave a growth (BT-549 breast) of 98.3%, a growth (MDA-MB-435 melanoma) of 113% and a growth (SW-620 colon) of 102%. For the same compound, the growth (MCF7 breast) was 7.97% (active), the growth (HCT-116 colon) was 102% and the growth (HCC-2998 colon) was 62.2%. For the same compound, the growth (KM12 colon) was 86.4%.

For `CCOC(=O)c1[nH]c(C)c(C(C)=O)c1C`, the growth (RPMI-8226 leukemia) was -7.82% (active), the growth (OVCAR-8 ovarian) was 96.1% and the growth (OVCAR-5 ovarian) was 88%. It also gave a growth (OVCAR-4 ovarian) of 86.8%, a growth (SK-OV-3 ovarian) of 101% and a growth (HS 578T breast) of 91.6%. The growth (NCI/ADR-RES ovarian) was 98%, the growth (T-47D breast) was 86.9% and the growth (BT-549 breast) was 107%. It also gave a growth (MDA-MB-435 melanoma) of 94.7%, a growth (SW-620 colon) of 99.4% and a growth (MCF7 breast) of 87.1%. For the same compound, the growth (HCT-116 colon) was 90.4%, the growth (HCC-2998 colon) was 88.6% and the growth (KM12 colon) was 98.3%.

`COc1ccc(C2OC(N)=C(O)C2=O)cc1OC` (centres undefined) was tested, and the growth (RPMI-8226 leukemia) was 104%, the growth (OVCAR-8 ovarian) was 105% and the growth (OVCAR-5 ovarian) was 96.7%. It also gave a growth (OVCAR-4 ovarian) of 103%, a growth (SK-OV-3 ovarian) of 99.5% and a growth (IGROV1 ovarian) of 106%. For the same compound, the growth (HS 578T breast) was 70.1%, the growth (NCI/ADR-RES ovarian) was 103% and the growth (BT-549 breast) was 102%. For the same compound, the growth (MDA-MB-435 melanoma) was 110%, the growth (SW-620 colon) was 103% and the growth (MCF7 breast) was 93.8%. It also gave a growth (HCT-116 colon) of 99.7%, a growth (HCC-2998 colon) of 107% and a growth (KM12 colon) of 109%.

`O=[N+]([O-])c1ccc(-c2noc(-c3cccs3)n2)cc1` was tested, and the growth (RPMI-8226 leukemia) was 96.5%, the growth (OVCAR-8 ovarian) was 86.6% and the growth (OVCAR-5 ovarian) was 98.5%. The growth (OVCAR-4 ovarian) was 71.6%, the growth (SK-OV-3 ovarian) was 95.2% and the growth (IGROV1 ovarian) was 96%. The growth (HS 578T breast) was 60.3%, the growth (NCI/ADR-RES ovarian) was 82.4% and the growth (BT-549 breast) was 78.3%. For the same compound, the growth (MDA-MB-435 melanoma) was 94.2%, the growth (SW-620 colon) was 90.4% and the growth (MCF7 breast) was 63.2%. It also gave a growth (HCT-116 colon) of 47.5%, a growth (HCC-2998 colon) of 99.9% and a growth (KM12 colon) of 88.5%.

`CCCCNC(=O)C(=O)NCCCC` showed a growth (RPMI-8226 leukemia) of 106%, a growth (OVCAR-8 ovarian) of 105% and a growth (OVCAR-5 ovarian) of 113%. The growth (OVCAR-4 ovarian) was 108%, the growth (SK-OV-3 ovarian) was 123% and the growth (IGROV1 ovarian) was 113%. The growth (OVCAR-3 ovarian) was 108%, the growth (HS 578T breast) was 96.6% and the growth (NCI/ADR-RES ovarian) was 104%. It also gave a growth (BT-549 breast) of 98.8%, a growth (MDA-MB-435 melanoma) of 104% and a growth (SW-620 colon) of 104%. The growth (MCF7 breast) was 94.1%, the growth (HCT-116 colon) was 104% and the growth (HCC-2998 colon) was 114%. The growth (KM12 colon) was 102%.

Source: PubChem BioAssay (NCI)
